# Screening data as filed in PubChem.
# Most compounds without a hit are left out; they make up all but 6.9% or so of the library.
# NS3h inh CB = hepatitis C NS3 helicase inhibition, primary screen | NS3h Cy5-dT15 DNA binding, fluorescence polarization | inhibition, % at 100 µM | hit rate 1.6% among 16,000;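 active means inhibition above the average over every tested compound plus 3 SD, cut at about 40% in these data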
# Cy5 interf NS3h = counter-screen for HCV NS3 helicase inhibitors: fluorescence interference | Cy5-dT15 DNA with NS3h; actives lie on both sides; signal over control mean, under 1 quenches | fluorescence interference ratio at 100 µM | hit rate 6% among 16,000;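 active means compound fluorescence over control fluorescence at most 0.8, a quencher, or at least a set upper limit, an enhancer; inactive means ratio between 0.8 and the set upper limit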
# * hit, by the source's call.
SMILES,NS3h inh CB,Cy5 interf NS3h
CCN(CC)CCN1C(=O)C(O)=C(C(=O)/C=C/c2ccccc2)C1c1ccc(Br)cc1 (stereo not given),8,1.1
O=C(NC(c1ccccc1)c1ccccc1)C1CC1c1ccccc1 (stereo not given),14,0.68*
N#C/C(=C/c1ccc(-c2ccc(C(=O)O)c(Cl)c2)o1)C(=O)Nc1ccccc1,16,0.98
CC(=O)NC1=NC(=O)/C(=C/c2cc(Cl)ccc2OCc2c(F)cccc2Cl)S1,5,0.77*
COc1ccc(C)cc1NC(=O)c1ccc(OC)c([N+](=O)[O-])c1,4,0.97
CS(=O)(=O)N1CCN(C(=O)c2ccccc2F)CC1,8,0.7*
C=CCNC(=O)CN(c1ccc(OC)cc1)S(=O)(=O)c1ccccc1,3,1
O=C(Nc1nc2ccccc2s1)c1ccc(-c2ccccc2)cc1,35,0.53*
O=C(Nc1c(F)cc(F)cc1Br)c1nc2nc(-c3ccccc3)cc(C(F)(F)F)n2n1,13,0.71*
CCNc1nc(NC(C)C)nc(Oc2ccc(C(=O)OC)cc2)n1,7,0.99
COc1ccc(O)c(C2=Nc3ccccc3N=C(C(F)(F)F)C2)c1,4,0.93
O=C(/C=C\Nc1ccccc1NS(=O)(=O)c1ccccc1)c1ccc(F)cc1,31,1.1
O=C(Nc1ccccc1)c1cccc(Cl)c1,7,1.1
N/C(=N/OC(=O)c1cccc(Br)c1)c1ccncc1,8,0.89
O=C(Nc1ccc2nn(-c3ccc(Cl)cc3)nc2c1)c1ccc2c(c1)OCCO2,5,0.94
CSc1ccc(/C=C/C(=O)c2ccc(NC(=O)c3cccs3)cc2)cc1,21,0.71*
Cc1c(Cl)cccc1NC1CS(=O)(=O)CC1O (stereo not given),3,1.1
CCC(C)c1ccccc1OCC(=O)Nc1cc(C(=O)O)cc(C(=O)O)c1 (stereo not given),7,1
CC(=O)Nc1cc(-c2ccccc2Cl)[nH]n1,-8,1.1
COC(=O)c1ccccc1NS(=O)(=O)c1ccc(NC(C)=O)cc1,-7,1
Cc1ccc(C(=O)/C=C2\C(=O)Nc3ccccc32)cc1,15,0.95
O=S(=O)(Oc1cccc2ccccc12)c1cc(Cl)ccc1Cl,12,1
COc1cccc2c1N(C(=O)c1ccc(F)cc1)C(C)(C)c1ssc(=S)c1-2,12,1
O=C(CSc1cc(Cl)ccc1Cl)Nc1cccc(Br)c1,7,0.93
Cc1cc(OCC(=O)Nc2cc([N+](=O)[O-])ccc2Cl)cc(C)c1Cl,8,0.54*
SMILES,NS3h inh CB,Cy5 interf NS3h
O=C1C2C3C=CC(C4CC34)C2C(=O)N1c1ccc(Cl)cc1 (stereo not given),-4,0.92
O=C1c2cccc3cccc(c23)C(=O)N1/N=C\c1cccc([N+](=O)[O-])c1,-8,0.74*
O=C(Nc1ccccc1C(=O)Nc1ccc(Br)cc1)c1cccs1,7,0.97
N#Cc1cn(-c2ccccc2)nc1-c1ccc(Cl)cc1,4,1
COc1ccc(C(=O)Nc2ccc(NC(=O)c3ccco3)c(C)c2)cc1OC,0,1.1
COCC(=O)Nc1nc2ccccc2s1,-2,0.67*
Cc1ccccc1NC1(c2ccccc2Cl)C(=O)c2ccccc2C1=O,9,0.74*
CCOC(=O)c1ccccc1NC(=O)CN(c1ccc(C)cc1)S(C)(=O)=O,42*,0.81
Cc1ccc(OCCNC(=O)Cc2cccc3ccccc23)cc1,12,0.97
O=c1c2c(nc3cc(-c4cccs4)[nH]n13)CCC2,6,1
CC(=O)c1ccc(N2C(=O)c3c(Cl)c(Cl)c(Cl)c(Cl)c3C2=O)cc1,9,0.7*
COC(=O)c1cc(Nc2nc3ccccc3nc2NS(=O)(=O)c2ccccc2)ccc1Cl,21,0.69*
O=C1OC(c2ccccc2)=N/C1=C\c1c(Cl)cccc1Cl,6,1
Cc1cc(=O)n2[nH]c(-c3cccc(F)c3)cc2n1,-8,1.1
Cc1cc(/C=C(\C#N)C(=O)Nc2ccc(F)cc2)c(C)n1-c1ccc(C(=O)O)cc1,0,0.95
Cc1c(Cl)c([N+](=O)[O-])nn1CC(=O)Nc1cc(C(F)(F)F)ccc1Cl,1,0.62*
CN=C(NOCc1ccccc1)c1nonc1N,-6,0.92
Cc1ccc(S(=O)(=O)NCCOc2ccccc2)cc1[N+](=O)[O-],13,0.93
COc1ccc(/C=C/C(=O)Nc2ccc(F)cc2)cc1Br,11,1
CCOc1ccccc1NC(=O)c1c(NC(=O)C(C)(C)C)sc2c1CCCCC2,0,1.1
COCCCNC(=O)c1ccc(N(C)S(=O)(=O)c2ccccc2)cc1,4,1.1
CCOc1ccc(-n2nc3ccc(NC(=O)c4ccc(Cl)cc4)cc3n2)cc1,15,0.64*
Cc1c(Cl)c([N+](=O)[O-])nn1CC(=O)N1CCCC1,-3,1
CCN1C(=O)c2cccc3c(S(=O)(=O)N(C)C)ccc1c23,-3,0.97
COC(=O)c1cccc(N2C(=O)c3ccc(Oc4ccc(NC(C)=O)cc4)cc3C2=O)c1,-25,1.3*
SMILES,NS3h inh CB,Cy5 interf NS3h
O=[N+]([O-])c1ccc(N2CCOCC2)cc1[N+](=O)[O-],-14,1.1
O=C1c2ccccc2C(=O)N1CCCCN(C(=O)c1ccc(Cl)s1)c1ccc(F)cc1F,17,0.99
COc1ccccc1NC(=O)/C(=C/c1ccco1)NC(=O)c1ccc(C)cc1,10,1.3*
COCCOC(=O)c1c(C)oc2ccc(OC(=O)c3ccc(Cl)cc3)cc12,11,0.92
CC12c3ccccc3C(c3ccccc31)C1C(=O)NNC(=O)C12 (stereo not given),11,0.66*
COc1cc(C=C2C(=O)N(C)C(=O)N(C)C2=O)ccc1Oc1ccc([N+](=O)[O-])cn1,30,0.79*
O=c1c2ccccc2nc(-c2ccco2)n1-c1cccc2ccccc12,16,0.96
CC(=O)CC(=O)Nc1ccc(Cl)cn1,5,1
CCOc1ccc(N2C(=O)NC(=O)/C(=C\c3ccc(OCc4cccc(C(=O)O)c4)cc3)C2=O)cc1,28,1.1
O=C(Nc1ccc(-c2nc3ccccc3s2)c(O)c1)c1ccc(-c2cccc([N+](=O)[O-])c2)o1,-61,0.56*
CC(=O)Nc1ccc(NC(=O)c2ccc(Cl)c(Cl)c2)cc1,17,1.2*
COc1ccc(N(CC(=O)Nc2ccc(C(C)C)cc2)S(=O)(=O)c2ccccc2)cc1Cl,-3,1
CS(=O)(=O)N1CCN(CCCc2ccccc2)CC1,-5,1
COc1ccc(N2C(=O)/C(=C\c3ccccc3C)SC2=S)cc1,10,1.2*
O=C1/C(=C\c2ccc3c(c2)OCO3)SC(=S)N1CC1CCCO1 (stereo not given),5,1
CC(C)OC(=O)c1cnn2c(C(F)(F)F)cc(-c3ccc(F)cc3)nc12,10,0.94
O=C(NCc1ccncc1)c1cccc(Cl)c1,-1,1.1
O=C1CCC(=O)N1c1cccc2c(N3C(=O)CCC3=O)cccc12,5,1
Cc1ccc(NC(=O)COc2ccc(Cl)c(C)c2)c([N+](=O)[O-])c1,-4,1
